Screening data deposited in PubChem by The Scripps Research Institute Molecular Screening Center.
Compounds with a hit are over-represented: about 3.4% of the library has one in this group of screens.
GPR151 ag: activators of human GPR151 | PathHunter beta-arrestin GPR151 cells, luminescence | AID 1508602 | Q8TDV0 | activation, % at 11.2 µM | hit rate 1% among 650,000; in the data active means activation above about 4.9%;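 further: 0% = median of compound wells and 100% = cells with positive control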
Target sequence (Q8TDV0 whole entry, looked up): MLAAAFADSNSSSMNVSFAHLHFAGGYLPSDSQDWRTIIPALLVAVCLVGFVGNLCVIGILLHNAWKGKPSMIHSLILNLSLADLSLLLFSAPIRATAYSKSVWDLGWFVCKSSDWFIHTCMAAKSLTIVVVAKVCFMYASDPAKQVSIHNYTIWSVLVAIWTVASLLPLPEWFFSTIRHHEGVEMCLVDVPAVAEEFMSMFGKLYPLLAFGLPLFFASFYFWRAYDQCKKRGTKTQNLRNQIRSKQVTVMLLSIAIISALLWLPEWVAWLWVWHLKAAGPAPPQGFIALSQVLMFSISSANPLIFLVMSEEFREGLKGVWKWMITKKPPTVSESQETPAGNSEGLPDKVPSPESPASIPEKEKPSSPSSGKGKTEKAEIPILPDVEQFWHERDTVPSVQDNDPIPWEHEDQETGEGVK
FBW7 act: human FBW7 E3 ligase activation, primary screen. Q969H0. AlphaScreen FBW7–phospho-cyclin E peptide binding, activator screen. normalized activity (activation), % at 26.1 µM. hit rate 0.13% among 650,000. AID 1259310; in the data active means normalized activity above about 1.9%;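 further: purified mutant Fbw7 with reduced substrate affinity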
MITF primary: human MITF inhibition, primary screen; AlphaScreen MITF homodimerization, bead proximity signal; O75030; inhibition, % at 2.6 µM; hit rate 0.91% among 650,000; in the data active means inhibition above about 50%;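 further: 0% = vehicle wells with protein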
TEAD-YAP inh: TEAD-YAP interaction inhibition. AID 1259422. inhibition, % at 9.12 µM. HEK-TIYL cells, TEAD-Gal4/YAP UAS-luciferase luminescence. hit rate 1.4% among 640,000; in the data active means inhibition above about 32%;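 further: 0% = median of test compound wells and 100% = reference inhibitor wells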
MITF inh conf: confirmation of human MITF inhibitors. shares compounds with MITF primary. AlphaScreen MITF homodimerization, biotin/His-MITF beads. inhibition, % at 2.6 µM. hit rate 16% among 4,700. AID 1259372;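 active means inhibition above a cutoff derived from the DMSO control wells, cut at about 28% in these data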;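 further: 0% = MITF dimer wells with DMSO only; inhibitors lower the bead chemiluminescence by keeping MITF from dimerizing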
AlphaScreen DR: counter-screen: compounds optically interfering with AlphaScreen; IC50, µM; AlphaScreen optical interference counterscreen, cell-free; shares compounds with MITF primary; hit rate 6% among 480; call rule not given here
AS interf ctr: optically interferes with AlphaScreen signal | shares compounds with MITF primary | LysRS AlphaScreen counterscreen, signal interference, triplicate | inhibition, % at 2.6 µM | hit rate 7.6% among 4,700;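 active means inhibition above a cutoff derived from the DMSO control wells, cut at about 30% in these data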
An asterisk follows results filed as active; x = no result shown.

SMILES | GPR151 ag | FBW7 act | MITF primary | TEAD-YAP inh | MITF inh conf | AS interf ctr | others
CCOc1ccccc1NC(=O)c1cc(OCC)c(OCC)c(OCC)c1 | 0 | 0 | 3 | 13 | x | x
CCOc1ccc(OCCCNCCOC)cc1 | 0 | 0 | 57* | 0 | 5 | 11
Cc1ccc2nc(NCCCNS(=O)(=O)c3ccc(F)cc3)c(C#N)cc2c1 | 0 | 0 | -11 | -4 | x | x
COc1cc(C(=O)N2CCN(Cc3cccc(F)c3)CC2)cc(OC)c1OC | -1 | 0 | 54* | -3 | 7 | 2
Cc1ccc(-c2nc3ccccc3s2)cc1[N+](=O)[O-] | 1 | 0 | -1 | -32 | x | x
Cc1cc[n+](CC(=O)C23CC4CC(CC(C4)C2)C3)c(N)c1 | 1 | 0 | 6 | -26 | x | x
CCOc1ccc(CN2CCN(C(=O)c3cccs3)CC2)cc1 | -1 | 0 | 60* | 8 | 9 | 14
O=[N+]([O-])c1ccc(N2CCN(Cc3cccnc3)CC2)cc1 | 0 | 0 | 59* | 2 | 0 | -2
O=C(O)C1CC(=O)N(c2ccccc2Cl)C1 (stereo not given) | 2 | 0 | -5 | 0 | x | x
COc1ccc(CN2CCN(Cc3ccccc3F)CC2)c(OC)c1 | -1 | 0 | 81* | 5 | 1 | 11
COc1ccc(CN2CCN(Cc3cc(OC)c(OC)cc3[N+](=O)[O-])CC2)cc1OC | 0 | 0 | 68* | 10 | 8 | 12
CCOC(=O)C1=C(N)N(c2ccc(Br)cc2)C2=C(C(=O)CCC2)C1c1ccc(C(C)(C)C)s1 (stereo not given) | 0 | 0 | -1 | 0 | x | x
Cc1ccc(/C=N/Nc2nncc(-c3ccccc3)n2)o1 | -1 | -1 | -4 | -42 | x | x
OCCC1CN(Cc2cn[nH]c2-c2ccccc2)CCN1C1CCCC1 (stereo not given) | 1 | 0 | 1 | -13 | x | x
COc1ccccc1CN1CCC(C(=O)N2CCN(Cc3ccccc3)CC2)CC1 | 1 | 0 | 52* | 15 | 10 | 10
CCCN(CCC)S(=O)(=O)c1ccc(C)c(C)c1 | -1 | 1 | 4 | 1 | x | x
COc1cc(OC)c(-n2c(C)cc(/C=C3/C(=N)N4OC(C)=CC4=NC3=O)c2C)cc1Cl | 0 | 0 | -3 | 7 | x | x
CN(C)CCCCOc1ccc([N+](=O)[O-])cc1 | 1 | 0 | 77* | 5 | 5 | -1
S=c1[nH]nc(-c2ccc(Cl)cc2)n1-c1ccccc1 | -2 | 0 | 12 | 15 | x | x
CCOc1ccc(N=c2sc(C3=c4ccccc4=NC3=O)c(O)n2-c2ccc(OCC)cc2)cc1 | 3 | 0 | 113* | 0 | 10 | 18
COc1cccc(C(=O)N2CCC(N3CC(C)CC(C)C3)CC2)c1 (stereo not given) | 1 | 0 | 61* | 1 | 1 | 3
NS(=O)(=O)c1ccc(CNc2ccc3ncc(-c4cccc5cccnc45)n3n2)cc1 | 0 | 0 | -1 | 2 | x | x
O=C(c1ccccc1Cl)N1CCN(S(=O)(=O)c2cc3c4c(c2)CCC(=O)N4CCC3)CC1 | -1 | 0 | -18 | -4 | x | x
O=C(CC(NCc1ccccn1)C(=O)O)Nc1cc(Cl)ccc1Cl (stereo not given) | 1 | 0 | 104* | -6 | 75* | 100*
N#Cc1c(-c2ccco2)cc(-c2ccco2)nc1N | -1 | -1 | 85* | 5 | 73* | 20 | AlphaScreen DR=>6.5
SMILES | GPR151 ag | FBW7 act | MITF primary | TEAD-YAP inh | MITF inh conf | AS interf ctr | others
O=c1oc2cc(OCc3ccccc3F)ccc2cc1-c1nc2ccccc2s1 | -2 | 0 | 2 | 3 | x | x
CCOC(=O)N1CCN(C(=O)CN(C)S(=O)(=O)c2ccc(OC)c(Cl)c2)CC1 | 0 | 0 | 2 | 1 | x | x
COCCn1c(=S)[nH]c2cc(C(=O)NCc3ccc(C)cc3)ccc2c1=O | 0 | 0 | 62* | -5 | 1 | 8
c1cc(-n2cnc3c(Nc4ccc5c(c4)OCO5)nc(N4CCC(N5CCOCC5)CC4)nc32)cs1 | -1 | 0 | 14 | 19 | x | x
COc1cc(C(=O)N2CCN(Cc3ccccc3F)CC2)cc(OC)c1OC | 0 | 0 | 18 | 13 | x | x
CCc1nc(SCC(=O)c2ccc(OC)cc2)n[nH]1 | 0 | 0 | 51* | -8 | 8 | 13
CN1CCN(c2ccc(-c3nc(NCCN4CCOCC4)c4ncn(CCN5CCCC5=O)c4n3)cc2)CC1 | -3 | 0 | 13 | -7 | x | x
Cc1ccc(CCNC(=O)CCS(=O)(=O)c2ccc3c(c2)SCC(=O)N3)cc1 | -2 | 0 | 1 | -5 | x | x
CCS(=O)(=O)N1CCN(Cc2cc(Br)ccc2OC)CC1 | 0 | 0 | 52* | 23 | 10 | 14
c1ccc(CN2CCC(Nc3nc(Nc4ccccc4)nc4c3ncn4-c3ccsc3)CC2)cc1 | -1 | 0 | 8 | 8 | x | x
Cc1nc(N2CCN(Cc3ccc4c(c3)OCO4)CC2)c2c(C)c(C)sc2n1 | 3 | 0 | 74* | 15 | 7 | 7
CN(C)CCNc1ncnc2sccc12 | 0 | 0 | 86* | -3 | 0 | 7
NC(=O)c1ccc(-c2nc3ccc(C(=O)NCCN4CCOCC4)cc3s2)cc1 | 2 | 0 | 3 | -27 | x | x
CCn1c(=O)c(C(=O)NC23CC4CC(CC(C4)C2)C3)c(O)c2ccccc21 | 1 | 0 | 24 | 4 | x | x
CC(SCC(=O)NCCc1ccc(F)cc1)C(=O)O (stereo not given) | -1 | 0 | 20 | -2 | x | x
CCN(CC)S(=O)(=O)c1cccc(C(=O)Oc2cccc(NC(=O)c3cccc(OC)c3)c2)c1 | -4 | 0 | -2 | 26 | x | x
O=C(NCCc1c[nH]c2ccccc12)C1(c2ccccc2)CCCC1 | 0 | 0 | 8 | 3 | x | x
CCC(C)NCCCCOc1ccc(C)cc1[N+](=O)[O-] (stereo not given) | 2 | 0 | 70* | -6 | 3 | 14
CCCC(c1nnnn1Cc1ccc(OC)cc1)N1CCN(Cc2ccccc2)CC1 (stereo not given) | 0 | 0 | 1 | -1 | x | x
O=C(NCc1ccc2c(c1)OCO2)C(=O)N1CCCCC1 | -1 | 0 | -1 | -10 | x | x
C=CCc1cc(C)ccc1OCCOCCN1CCN(C)CC1 | 1 | 0 | 60* | 3 | -7 | -7
O=C(/C=C/c1ccc(Br)cc1)NCc1cccnc1 | 1 | 0 | 14 | -11 | x | x
O=[N+]([O-])c1cccc(CN2CCN(C3CCCC3)CC2)c1 | 0 | 0 | 76* | 3 | 18 | 13
NC(=O)/C(=C\c1cccc([N+](=O)[O-])c1)NC(=O)c1ccc(Br)cc1 | -1 | 0 | 53* | 0 | 32* | -1 | AlphaScreen DR=>6.5
O=C(Cc1ccccc1)NCCn1ncc2c(N3CCN(c4ccc(F)cc4)CC3)ncnc21 | 1 | 0 | 0 | 12 | x | x
O=C(Nc1ccc(Cl)cc1Cl)N1CCN2C(=O)[C@@H]3CSCN3C(=O)[C@H]2C1 | -1 | 0 | 70* | 6 | 66* | 0 | AlphaScreen DR=>6.5
CC1CCCC(N2CCN(Cc3ccc(F)cc3)CC2)C1 (stereo not given) | 0 | 0 | 74* | -39 | 4 | 4
Cc1ccccc1OCC(=O)N/N=C/c1ccc(O)cc1 | 0 | 0 | 12 | 0 | x | x
CN(C)c1ccc(NC(=O)CSc2ncccc2C(=O)O)cc1 | 1 | 0 | 64* | 32 | 75* | 22 | AlphaScreen DR=>6.5
